This is part of a sample that, as a whole, favours compounds with a hit. Of some 79,000 tested, about 15% had one in any assay. Values without a mark were called inactive. Active and inactive are the calls of the source. Rule as the data show it: active = growth inhibition above about 70%; inactive = the rest.
Assays:
[1] = NCI Yeast Anticancer Drug Screen. Data for the rad50 strain (AID 155);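 also: 0% = growth of vehicle-only cultures of the same strain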; conditions: S. cerevisiae rad50 strain growth inhibition, stronger effect = higher value
Method in brief: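 DNA repair mutant yeast, compound exposure, growth read-out; inhibition is taken relative to vehicle.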

[2] = NCI Yeast Anticancer Drug Screen. Data for the mec2-1 strain (AID 157); conditions: S. cerevisiae mec2-1 strain, stronger effect = higher value
Method in brief: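 mec2-1 yeast strain, carrying an alteration in DNA damage repair or cell cycle control, was exposed to compounds; growth inhibition was measured relative to vehicle-treated controls.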

[3] = NCI Yeast Anticancer Drug Screen. Data for the sgs1 mgt1 strain (AID 161);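 also: 0% = growth of cultures given vehicle only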; conditions: S. cerevisiae sgs1 mgt1 strain, stronger effect = higher value
Method in brief: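 This yeast growth screen uses a strain with defined DNA-repair lesions; compound-treated growth is compared with vehicle-treated growth.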

[4] = NCI Yeast Anticancer Drug Screen. Data for the cln2 rad14 strain (AID 165);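 also: 0% = growth equal to vehicle treated cultures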; conditions: S. cerevisiae cln2 rad14 strain, stronger effect = higher value
Method in brief: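 Yeast carrying cln2 and rad14 alterations (cell cycle control and DNA damage repair) were exposed to compounds. Growth inhibition was measured against vehicle-treated controls.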

[5] = NCI Yeast Anticancer Drug Screen. Data for the bub3 strain (AID 167); conditions: S. cerevisiae bub3 mutant strain, stronger effect = higher value
Method in brief: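 In this screen, a yeast mutant lacking normal mitotic checkpoint function is challenged with compound. Relative growth versus vehicle gives the inhibition value.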

[6] = NCI Yeast Anticancer Drug Screen. Data for the mlh1 rad18 strain (AID 175); conditions: S. cerevisiae mlh1 rad18 strain growth inhibition, stronger effect = higher value
Method in brief: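 Growth inhibition of the yeast strain was measured after compound exposure and expressed relative to vehicle-treated controls. The strain carries defined defects in DNA damage repair.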

[7] = at 5.0 µM (retest, dose inferred, filed as 0.5)
[8] = at 50.0 µM (retest, dose inferred, filed as 5.0)

| Compound | growth inhibition [1, 7] [%] | growth inhibition [1, 8] | growth inhibition ([1]; at 50.0 µM) | growth inhibition [2, 7] [%] | growth inhibition [2, 8] | growth inhibition ([2]; at 50.0 µM) | growth inhibition [3, 7] [%] | growth inhibition [3, 8] | growth inhibition ([3]; at 50.0 µM) | growth inhibition [4, 7] [%] | growth inhibition [4, 8] | growth inhibition ([4]; at 50.0 µM) | growth inhibition [5, 7] | growth inhibition [5, 8] | growth inhibition ([5]; at 50.0 µM) | growth inhibition [6, 7] [%] | growth inhibition [6, 8] | growth inhibition ([6]; at 50.0 µM) |
| --- | --- | --- | --- | --- | --- | --- | --- | --- | --- | --- | --- | --- | --- | --- | --- | --- | --- | --- |
| C/C(=N\NC(=S)N1CCC(C)CC1)c1ncccn1 | -4 | 98% (active) | 99.2% (active) | -5 | 99% (active) | 99.2% (active) | 0 | 98% (active) | 99.3% (active) | -7 | 98% (active) | 98.8% (active) | -1% | 98% (active) | 99.3% (active) | -4 | 99% (active) | 98.9% (active) |
| Cc1ccc(N2CC(O)CN(c3ccc(C)cc3)CC(O)C2)cc1 (stereo not given) | 0 | 3% | 20.4% | -7 | -13% | 18.1% | -29 | 1% | 24.9% | 6 | -10% | 6.55% | 3% | 1% | 15.3% | 33 | 0% | 23.2% |
| CCCCCCCCCCCCCCN1CCSCC1 | 6 | 18% | 98.5% (active) | 3 | 14% | 96% (active) | 4 | 1% | 99% (active) | 5 | 14% | 98.6% (active) | 9% | 21% | 99% (active) | 5 | 12% | 98.8% (active) |
| COC(=O)C1c2cc3c(c(O)c2CCC1(C)O)C(=O)c1c(O)cc2c(c1C3=O)OC1OC2(C)C(O)C(N(C)C)C1O (stereo not given) | 19 | 63% | 91.9% (active) | 28 | 59% | 86.3% (active) | 12 | 58% | 92.6% (active) | 15 | 73% (active) | 69.3% | 72% (active) | 90% (active) | 83.8% (active) | 36 | 98% (active) | 93% (active) |
| CC12CCC3C(CCC4CC(O)CCC43C)C1CC=CO2 (stereo not given) | 1 | 98% (active) | 23.4% | 32 | 99% (active) | 50.6% | 17 | 99% (active) | 11.3% | 0 | 99% (active) | -1.5% | 45% | 98% (active) | 59.4% | 24 | 99% (active) | 68.9% |
| C1=C(C2=CCCc3ccccc32)c2ccccc2CC1 | -1 | 36% | 30.4% | -5 | 27% | 34.5% | -3 | 50% | 31.9% | -4 | 59% | -45.8% | -2% | 34% | 5.5% | -1 | 43% | 74.9% (active) |
| O=C1C=C(OCC=C(C(F)(F)F)C(F)(F)F)C(=O)c2ccccc21 | -6 | 18% | 55.1% | 27 | 68% | 64.8% | 24 | 74% (active) | 66.9% | -1 | 25% | 49.4% | 1% | 52% | 67.2% | 45 | 67% | 80.3% (active) |
| O=C(Nc1cccc(NC(=O)c2cc(=O)c3ccccc3o2)n1)c1cc(=O)c2ccccc2o1 | 34 | 34% | 62.6% | 13 | 13% | 14.9% | -4 | -4% | 21.7% | 21 | 21% | 24.2% | 15% | 15% | 58.5% | 24 | 24% | 67.3% |
| C#CCCOC(=O)CC1=C(C)/C(=C/c2ccc(S(C)=O)cc2)c2ccc(F)cc21 (stereo not given) | 23 | 88% (active) | 84.3% (active) | 18 | 84% (active) | 90.2% (active) | 65 | 73% (active) | 88% (active) | 43 | 41% | 85.2% (active) | 51% | 85% (active) | 86.4% (active) | 21 | 83% (active) | 85.9% (active) |
| CN(C)CCC(=O)c1ccco1 | 6 | 85% (active) | 86.1% (active) | 13 | 93% (active) | 94% (active) | 25 | 87% (active) | 93.3% (active) | 10 | 89% (active) | 93.5% (active) | -3% | 39% | 70.2% (active) | 13 | 92% (active) | 95.3% (active) |

Reference: PubChem BioAssay (NCI)
